# Compound activity (PubChem BioAssay)
# Most compounds without a hit are left out; they make up all but 10% or so of the library.
# GPT2 inhibitor – inhibitors of human GPT2 alanine aminotransferase | hit rate 0.25% among 100,000 | Recombinant GPT2, coupled pyruvate oxidase/HRP Amplex Red fluorescence | Potency, µM (top dose mostly 57.7 µM), for inactives: top-dose activity change, negative = inhibition, most hits filed as inhibitors | Q8TD30; note: % is set by controls: 0 for no effect and ±100 for the full control effect; nearly all actives have a fitted effect of over 60% in size
#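 Fluorescence read-out: pyruvate from GPT2 turnover coupled to pyruvate oxidase, HRP and Amplex Red (0.2mM ThPP, 0.2U/mL PO and HRP, 50uM Amplex final). Substrates 250uM a-KG, 2mM L-alanine; enzyme 10ng/uL; 30 min RT.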
# HEK cytotox – kills HEK 293 cells; HEK 293 viability, ATP luminescence (CellTiter-Glo), 48-72 h; hit rate 6.6% among 94,000; AID 1345083; Potency, µM (doses to about 115 µM), for inactives: top-dose activity change, negative = cytotoxicity, most hits filed as inhibitors; note: % is set by controls: 0 for no effect and ±100 for the full control effect; nearly all actives have a fitted effect of over 60% in size
#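 Read-out: CellTiter-Glo ATP luminescence. Cells: HEK 293, 250 cells/well. Exposure: 48 or 72 hr, 37 degree Celsius.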
# Luciferase inh – inhibitors of firefly (Photinus pyralis) luciferase. P08659. purified P. pyralis luciferase, luminescence, biochemical. Potency, µM (top dose mostly 115 µM), hits mostly inhibitors. hit rate 2.5% among 76,000; note: % is set by controls: 0 for no effect and ±100 for the full control effect; nearly all actives have a fitted effect of over 65% in size
# Target sequence (P08659 whole entry, looked up): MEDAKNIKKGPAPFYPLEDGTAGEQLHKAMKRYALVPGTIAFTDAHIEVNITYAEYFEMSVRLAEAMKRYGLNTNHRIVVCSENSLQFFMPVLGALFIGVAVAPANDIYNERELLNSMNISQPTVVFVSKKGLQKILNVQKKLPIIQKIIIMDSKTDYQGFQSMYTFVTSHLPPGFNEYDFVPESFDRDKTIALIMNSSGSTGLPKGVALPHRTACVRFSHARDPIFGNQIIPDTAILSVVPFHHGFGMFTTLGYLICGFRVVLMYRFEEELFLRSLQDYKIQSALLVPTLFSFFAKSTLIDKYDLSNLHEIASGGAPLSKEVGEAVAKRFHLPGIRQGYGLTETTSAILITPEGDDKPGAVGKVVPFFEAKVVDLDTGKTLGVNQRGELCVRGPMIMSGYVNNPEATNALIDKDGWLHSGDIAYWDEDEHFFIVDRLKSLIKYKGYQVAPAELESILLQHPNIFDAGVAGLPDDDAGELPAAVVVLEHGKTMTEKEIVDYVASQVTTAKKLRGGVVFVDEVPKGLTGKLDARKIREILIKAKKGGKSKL
#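 Inhibitors were tested against purified firefly luciferase in a biochemical, low-substrate format (both substrates at 10uM) and luminescence measured with a CCD imager.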
# NIH3T3 tox – NIH 3T3 cell cytotoxicity. NIH 3T3 viability, CellTiter-Glo ATP luminescence, 48-72 h. Potency, µM (titrated, usually from 96.7 µM), without a hit: at the highest dose activity change, negative = cytotoxicity, hits mostly inhibitors. hit rate 4.3% among 94,000. AID 1345082; note: % is set by controls: 0 for no effect and ±100 for the full control effect; nearly all actives have a fitted effect of over 55% in size
#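 NIH 3T3 cells at 400 cells/well received 23 nL of compound by pintool and were incubated 48 or 72 h at 37 °C. Viability was read as ATP-coupled CellTiter-Glo luminescence.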
# hNpr1 antagonist – antagonists of human natriuretic peptide receptor Npr1; P16066; HEK293 hNpr1 GloSensor cGMP, ANP-stimulated luminescence; Potency, µM (series often up to 46.3 µM), for inactives: at the highest dose activity change, negative = inhibition, usual class: inhibitors; hit rate 1.6% among 76,000; calls by dose curve; note: % is set by controls: 0 for no effect and ±100 for the full control effect; nearly all actives have a fitted effect of over 60% in size
#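 Compound pre-incubated 30 min at room temperature on GloSensor-loaded HEK293 cells stably carrying hNpr1 and the pGS-40F cGMP biosensor. Stimulation uses hNppA at 0.1 nM final; luminescence is taken at baseline and 20 min post-agonist.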
# NPR1 antag cnf – hNpr1 antagonism, confirmation assay; HEK293 hNpr1 cGMP GloSensor luminescence, ANP-stimulated; shares compounds with hNpr1 antagonist; Potency, µM (titrated, usually from 57.6 µM), without a hit: top-dose activity change, negative = inhibition, usual class: inhibitors; hit rate 76% among 1,400; AID 1347044; calls by dose curve; note: nearly all actives have a fitted effect of over 70% in size
# Npr2 selectivity – hNpr2 antagonism, selectivity versus Npr1; Potency, µM (top dose mostly 57.6 µM), inactives show top-dose activity change, negative = inhibition, most hits filed as inhibitors; AID 1347046; hit rate 67% among 1,400; HEK293 hNpr2 GloSensor cGMP luminescence, CNP-stimulated; shares compounds with hNpr1 antagonist; calls by dose curve; note: nearly all actives have a fitted effect of over 70% in size
# FLuc inh counter – inhibits firefly luciferase, false Npr1 antagonist flag. shares compounds with hNpr1 antagonist. purified FLuc enzyme, luminescence, Km substrate. Potency, µM (series often up to 57.6 µM), inactives show at the top dose activity change, negative = inhibition, most hits filed as inhibitors. hit rate 0.7% among 1,400; note: 0% is about no effect
# GloSensor cGMP – reduces cGMP signal in GloSensor control cells; HEK293 GloSensor cGMP, SNP-stimulated, luminescence; hit rate 69% among 1,400; shares compounds with hNpr1 antagonist; AID 1347051; Potency, µM (top dose mostly 57.6 µM), for inactives: at the highest dose activity change, negative = inhibition, most hits filed as inhibitors; calls by dose curve; note: % is set by controls: 0 for no effect and ±100 for the full control effect; nearly all actives have a fitted effect of over 70% in size
# The depositor's hits bear a star; i = inactive; ? = inconclusive; . = no result shown; [ ] = remark or other dose. Unless noted, calls come from the whole dose curve; as a rule, active = well fitted curve in the direction sought with a large enough effect; inconclusive = small, poorly fitted or top-dose-only effect, or another doubt; inactive = no such curve, though single readings can be large; an effect the other way counts as inactive or inconclusive. Potency is the fitted concentration of half-maximal effect.
SMILES,GPT2 inhibitor,HEK cytotox,Luciferase inh,NIH3T3 tox,hNpr1 antagonist,NPR1 antag cnf,Npr2 selectivity,FLuc inh counter,GloSensor cGMP
Cc1ccc(CN2C[C@@H](CO)[C@H](c3nc(-c4ccncc4)no3)C2)cc1,-19%,?,i,?,11µM*,24µM*,24µM*,-7%,24µM*
CC(C)c1ccc([S+](=O)([O-])N2CC(CNC(=O)c3cnn(C)c3)C3(CN(c4ccccc4)C3)C2)cc1 (centres undefined),-18%,?,i,?,-12%,.,.,.,.
COc1ccc(C(=O)N[C@H]2CO[C@H]3[C@@H]2OC[C@@H]3n2nnnc2Oc2cccc(N(C)C)c2)cc1,-14%,?,i,?,7.1µM*,12µM*,12µM*,2%,9.7µM*
COc1ccccc1-c1cccc(C(=O)N2CCC[C@H]2C(=O)NC2CC2)c1,i,3%,.,-1%,.,.,.,.,.
C[S+](=O)([O-])CCn1ncc2cc(OCc3cccc(-c4ccc(Cl)cc4)c3)ccc21,?,?,i,?,?,31µM*,31µM*,?,35µM*
CN1CCC2(Cc3ccccc3CN(C(=O)c3ccccc3)C2)C1 (centres undefined),i,?,.,-24%,.,.,.,.,.
O=C1CC(c2ccccc2)N(Cc2ccncc2)CCCN(C(=O)Cc2cccnc2)CCN1 (centres undefined),i,-18%,i,-8%,5%,.,.,.,.
Cc1noc(C)c1-c1cc2c(cc(C)n2CCN(C)C)c(-c2ccsc2)n1,-1%[88.5 µM],-5%[172 µM],i,?,4%[70.6 µM],.,.,.,.
Cc1cc(C)cc(-c2ccc(CN3CCCC3C(=O)NCc3cccc(F)c3)cc2)c1 (centres undefined),-26%,?,.,?,.,.,.,.,.
Clc1ccc(CN2CCC3(CC2)CC(c2cccnc2)=NO3)cc1,-7%,?,.,-22%,.,27µM*,?,4%,24µM*
Cn1ccc2c(C(=O)NCCC(N)=O)nc(-c3cccc(CO)c3)cc21,-3%[88.5 µM],i,i,?,4%[70.6 µM],.,.,.,.
CC1=NS(=O)(=O)N(C)C=C1C(=O)OCc1nc(-c2cccc(C)c2)no1,i,?,i,?,11µM*,15µM*,14µM*,-1%,14µM*
O=C1[C@@H]2C[C@@H](CN2Cc2ccc(C(F)(F)F)cc2)Oc2ccccc2N1Cc1cccnc1,4%,35µM*,i,?,-28%,?,-18%,-9%,-1%
CCc1ccc(S(=O)(=O)N2C[C@@H](F)C[C@H]2C(=O)N2CCc3ccccc3C2)cc1,i,-24%,i,-26%,-9%,.,.,.,.
O=C1c2cc(N3CCOCC3)nc(-c3cccc(F)c3)c2CN1Cc1ccccc1,-13%[88.5 µM],?,i,?,?,28µM*,?,-1%[86.2 µM],?
COc1nccc(N2CCC(CC(=O)N(C)CCCc3c(C)nn(C)c3C)CC2)n1,-7%,?,i,?,11µM*,22µM*,?,1%,19µM*
CCCN(CCc1ccsc1)C1CCc2c(O)cccc2C1 (centres undefined),i,.,.,.,.,.,.,.,.
CN(C)C(=O)NC[C@@H]1CC[C@H]2C[C@@H]1C2(C)C,i,?,i,-23%[174 µM],4%[70.6 µM],.,.,.,.
CN(C)c1nc(-c2ccncc2)nc2c1CCN(C(=O)c1ccc(O)cc1)C2,-29%,-11%,i,-2%,3%,.,.,.,.
CN1c2cc(C(=O)Nc3cccc(C#N)c3)ccc2C(=O)N2CCCCC21 (centres undefined),i,?,?,?,10%,.,.,.,.
COc1ccc(OC)c(S(=O)(=O)N[C@H]2CO[C@H]3[C@@H]2OC[C@H]3OC(=O)Nc2ccc(Oc3ccccc3)cc2)c1,-12%,?,i,?,8.9µM*,11µM*,14µM*,-7%,9.7µM*
c1ccc(Oc2nccn3c(-c4ccc(CNCc5ccn[nH]5)cc4)cnc23)cc1,i,?,i,?,-3%[70.6 µM],.,.,.,.
CN(C)c1ccc(C(=O)N[C@H]2CO[C@H]3[C@@H]2OC[C@@H]3n2nnnc2Oc2cccc(N(C)C)c2)cc1,2%,?,i,-28%,11µM*,14µM*,15µM*,-3%,12µM*
O=C(O)[C@@H]1[C@H]2C[C@H]3c4[nH]c5ccccc5c4CCN3C[C@@H]2CC[C@@H]1O,0%,.,.,.,.,.,.,.,.
O=C(NCc1ccc(Cl)cc1)C1CCN(c2cc(C(F)(F)F)ncn2)CC1,-5%,?,i,?,11µM*,19µM*,19µM*,1%,15µM*
SMILES,GPT2 inhibitor,HEK cytotox,Luciferase inh,NIH3T3 tox,hNpr1 antagonist,NPR1 antag cnf,Npr2 selectivity,FLuc inh counter,GloSensor cGMP
O=C(Nc1ccccc1)N1CCn2c(nn(-c3ccc(C(F)(F)F)cc3)c2=O)C1,-14%,45µM*,i,?,?,?,?,-2%[86.2 µM],?
Cn1cccc1CN1CCn2c(nn(-c3ccc(Cl)cc3)c2=O)C1,i,?,.,?,.,?,?,14µM*,?
CCc1cnc(N2CCC(COc3ccc4c(cnn4CC[S+](C)(=O)[O-])c3)CC2)nc1,1%,?,i,-23%,8.9µM*,8.6µM*,9.7µM*,0%,6.9µM*
CN(Cc1ccccc1C(F)(F)F)C(=O)Nc1ccccc1,1%[88.5 µM],?,?,?,0%[70.6 µM],.,.,.,.
COCc1cc(C[C@@H]2C[C@H](NCc3cccnc3)C2(C)C)no1,-4%[88.5 µM],-17%[172 µM],i,-16%[138 µM],0%[70.6 µM],.,.,.,.
O=c1c2nc(Nc3cccc(F)c3)ccc2ncn1-c1ccccc1,0%[88.5 µM],.,.,.,.,.,.,.,.
Cc1ccc(C(=O)NC[C@@H]2CC[C@H]3C[C@@H]2C3(C)C)cc1,i,?,i,?,6%[70.6 µM],.,.,.,.
